# LASV entry inh = inhibitors of Lassa virus binding or cell entry | Lassa virus pseudotype entry inhibition, cell reporter | Potency, µM (titrated, usually from 37.9 µM), inactives show top-dose activity change, negative = inhibition, most hits filed as inhibitors | hit rate 1.2% among 300,000 | AID 540256; calls by dose curve; tested in HEK293 cells; note: potency is the fitted concentration of half-maximal effect; nearly all actives have a fitted effect of over 50% in size
# VACV Venus inh = inhibitors of vaccinia virus (Venus reporter); AID 720580; Potency, µM (doses to about 36.5 µM), without a hit: at the top dose activity change, negative = inhibition, hits mostly inhibitors; Vaccinia virus Venus reporter expression, fluorescence; hit rate 0.46% among 330,000; calls by dose curve; tested in A549 cells; note: potency is the fitted concentration of half-maximal effect; nearly all actives have a fitted effect of over 30% in size
# HCMV antiviral = inhibitors of human cytomegalovirus; hit rate 4.5% among 410,000; activity change, negative = inhibition, % at 57.5 µM; HFF cells, HCMV-luciferase reporter, 72 h; stronger effect = lower value; in the data active = activity change below about -60%; inconclusive = no clear call, values can overlap the other calls; inactive = above about -39%
#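 Steps: HFFs plated, 16 h 37C; compounds added; HCMV-luciferase added to MOI 1 PFU/cell; 72 h 37C; OneGlo reagent, 5 min room temperature; luminescence read, normalized to controls.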
# VACV mCherry inh = vaccinia inhibition (mCherry reporter) | Potency, µM (top dose mostly 36.5 µM), without a hit: at the highest dose activity change, negative = inhibition, hits mostly inhibitors | Vaccinia virus mCherry reporter infection, fluorescence | hit rate 0.63% among 310,000 | AID 720579; calls by dose curve; tested in A549 cells; note: potency is the fitted concentration of half-maximal effect; nearly all actives have a fitted effect of over 35% in size
# FMDV inh = blocks foot and mouth disease virus; FMDV antiviral cell-based qHTS; Potency, µM (doses to about 57.9 µM), inactives show top-dose activity change, negative = inhibition, hits mostly inhibitors; hit rate 1.2% among 410,000; AID 1159524; calls by dose curve; tested in HEK293T cells; note: read-out not given here; potency is the fitted concentration of half-maximal effect; nearly all actives have a fitted effect of over 45% in size
# Marburg entry inh = inhibitors of Marburg virus binding or cell entry | Potency, µM (series often up to 37.8 µM), without a hit: top-dose activity change, negative = inhibition, hits mostly inhibitors | AID 540276 | Marburg virus pseudotyped entry inhibition, cell reporter | hit rate 1.8% among 300,000; calls by dose curve; tested in HEK293 cells; note: potency is the fitted concentration of half-maximal effect
# Active calls of the source: *; i = inactive; ? = inconclusive; . = not tested or not shown; + = active, no number; [ ] = remark or other dose. Only some compounds are listed: those with a hit (about 6.5% of all), similar ones and a draw of the others. % is set by controls: 0 for no effect and ±100 for the full control effect.
SMILES,LASV entry inh,VACV Venus inh,HCMV antiviral,VACV mCherry inh,FMDV inh,Marburg entry inh
O=S(=O)(c1ccc(Cl)cc1)N1CCOCC1,.,-13.5%,.,-7.7%,.,.
O=C(CSc1nc(=O)[nH]c2c1CCCC2)NCc1ccccc1,12.4%[46.1 µM],-4.6%[7.34 µM],2.0,-0.3%[7.34 µM],-25.3%,.
Cc1ccc(C)c(N2CCN(C(=O)C3CCCN(S(=O)(=O)c4c(C)noc4C)C3)CC2)c1 (stereo unspecified),.,-20.4%,-18.3,11.7%,-22.3%,-6.1%
O=C(Nc1ccccc1Sc1ccccc1)c1cnn2c1NC(=C1CC1)C=C2C(F)F,.,-20.3%,.,-13.6%,.,.
COc1ccc(C(O)C2=CCCC2=O)cc1 (stereo unspecified),.,.,.,.,.,6.3%[14.2 µM]
NCCCCNS(=O)(=O)c1cccc2c(Cl)cccc12,.,.,.,.,.,3.98µM*
CCCCS(=O)(=O)/C=C\C=C/S(=O)(=O)CCCC,11.2µM*,11.2µM*,.,.,?,?
O=C(NCc1ccco1)Nc1c(Cl)cc(Cl)cc1Cl,.,.,-13.3,.,.,.
CCOC(=O)C1C=CN=C1C (stereo unspecified),.,.,.,.,.,14.1%
Cc1ccc(NC(=O)c2ccc(C)c(S(=O)(=O)N3CCCCCC3)c2)cc1,?,-12.9%,?,-1.3%,-17.8%,.
COc1ccccc1OCC(=O)Nc1cccc(-c2nnc(-c3ccco3)o2)c1,?,-15.1%,120.8,-10.7%,-17.1%,6.31µM*
O=C1c2ccccc2-c2nc3ccccc3nc21,26.1%,.,122.0,.,22.9%,-4.2%
O=C(c1cc(COc2c(F)cccc2F)on1)N1CCC(c2ccncc2)CC1,-7.5%,-4.4%,-83.8*,-21.5%,-3.6%,?
Cn1cnnc1SCC(=O)c1ccc(OC(F)F)cc1,0.6%,.,-78.0*,.,3.9%,20.7%
CC(=O)O[C@H]1C=C[C@@H](NC(=O)OC(C)(C)C)C1,.,.,7.5,.,.,.
Cn1c(=O)[nH]c(=O)c2[nH]c(CN3CCN(Cc4ccccc4)CC3)nc21,.,1.1%,-33.6,i,0.3%,.
CC1=C[C@@H](C)OC2(C1)C(=O)N(CC1CC1)c1cccc(Br)c12 (stereo partly specified),.,.,.,.,.,2.7%[14.2 µM]
O=C(Nc1cccc(-c2cn3c(n2)SCC3)c1)c1ccc2ccccc2n1,.,-5.6%,312.2,-14.3%,16.5%,-18.0%[46.1 µM]
O=C1CC(Sc2nnc(-c3ccccc3O)o2)C(=O)N1c1ccccc1 (stereo unspecified),9.2µM*,5.7%,-31.7,i,.,-6.5%
Cc1ccc2nc(Cl)c3cc(C(=O)NC4CCC(C)CC4)sc3c2c1 (stereo unspecified),-10.8%[46.1 µM],-11.1%,-20.4,-2.6%,3.1%,9.7%[46.1 µM]
CCCCCCSc1ccc(-c2nc3cnccn3c2NC2CCCCC2)cc1,.,2.6%,28.6,-8.4%,?,.
COc1cccc(C(=O)Nc2cccc(C(=O)NCC(C)C)c2)c1,6.4%,-15.7%,-10.1,-3.6%,-0.9%,9.6%
COc1ccccc1C(=O)Nc1c(C)cc(Br)cc1C,.,.,-60.7*,.,-2.5%,.
COc1ccc(C2=NS(=O)(=O)N(C)C(C(=O)NCc3ccccn3)=C2)cc1OC,.,-1.9%,4.1,-5.0%,-20.5%,.
Cc1cccc2sc(N(CCCN(C)C)C(=O)c3ccc(C(=O)c4ccccc4)cc3)nc12,-28.8%[46.1 µM],-27.0%,-72.2*,?,-6.5%,?
SMILES,LASV entry inh,VACV Venus inh,HCMV antiviral,VACV mCherry inh,FMDV inh,Marburg entry inh
CCCCC1OC23CCCCC2C(C#N)(C(=N)O3)C1(C#N)C#N (stereo unspecified),-16.4%,-14.6%,43.1,.,25.1µM*,6.5%
COc1ccccc1CNc1ncnc2onc(-c3ccc(Cl)cc3)c12,1.6%[46.1 µM],-10.6%,-22.3,-21.1%,-24.9%,2.0%[46.1 µM]
COC(=O)c1ccc(NCc2cc(O)ccc2O)cc1O,20µM*,2.1%,-6.5,-22.7%,?,?
COC(=O)c1ccc(Nc2nnc(-c3ccc(C)c(S(=O)(=O)N4CCN(C)CC4)c3)c3ccccc23)cc1,?,-21.5%,-29.6,-27.1%,12.1%,?
c1ccc(CN2CCN(c3nc(NCc4ccco4)c4ccccc4n3)CC2)cc1,12.6µM*,?,-33.6,?,31.6µM*,?
CC[n+]1ccccc1/C=C/c1ccc(N(C)C)cc1,.,.,-85.5*,.,?,.
CCOC(=O)SC1=N/C(=C\c2ccc(N(C)C)cc2)C(=O)S1,?,.,53.5,.,11.4%,-1.4%
c1ccc(CNc2ncnc3scc(-c4cccs4)c23)nc1,.,.,-84.1*,.,15.8µM*,.
O=[N+]([O-])c1ccc(CS(=O)c2ccccc2)cc1 (stereo unspecified),-19.2%,-6.8%,-5.5,i,8.3%,?
Fc1ccc([C@@H]2CCNC[C@H]2COc2ccc3c(c2)OCO3)cc1,?,?,?,?,?,16.4µM*
CC[C@@]1(c2ccccc2OC)C(=O)N(C(=O)OC)N1C(=O)OC,.,-11.8%,.,i,?,.
O=C(CCc1ccccc1)NC(NC(=S)Nc1ccc(Cl)cc1)C(Cl)(Cl)Cl (stereo unspecified),?,?,-38.6,?,-13.3%,11.2µM*
CCOc1ccc(Nc2oc(-c3ccc(COc4ccccc4C)o3)nc2C#N)cc1,3.0%[46.1 µM],-17.6%,-71.5*,-26.7%,-21.7%,3.2%[46.1 µM]
CC(Sc1nc2ccccc2c(=O)n1C)C(=O)N(C)C1CCCCC1 (stereo unspecified),?,-23.7%,-78.7*,-9.9%,?,?
CC(=C/c1ccccc1)/C=N/NC(=O)c1nnn(-c2nonc2N)c1CN1CCC(C)CC1,-28.0%[46.1 µM],-13.1%,-15.0,-21.0%,11.5%,?
C=CCC[C@H](Cc1ccc(F)cc1)C(=O)OC[C@@H](Cc1c[nH]c2ccccc12)NC(=O)[C@@H](CC=C)CC(=O)N(CCO)Cc1ccccc1,.,11.2µM*,39.5,12.6µM*,?,.
Cc1ccccc1S(=O)(=O)Cc1ccc(C(=O)N2CCN(c3cccc(C)c3C)CC2)o1,3.55µM*,?,-20.0,-28.4%,25.1µM*,?
CCN(CC)c1cc(C)c2cc(NC(=O)c3cc(OC)cc(OC)c3)ccc2n1,?,-16.6%,-84.5*,-20.9%,-24.0%,0.1%[46.1 µM]
O=C(NCCCN1CCCCCC1)C(c1ccccc1)C1CCCCC1 (stereo unspecified),.,-25.4%,.,-9.2%,-22.1%,.
CC1=C(C(=O)OCc2ccccc2)C(c2cccc([N+](=O)[O-])c2)NC(=O)N1 (stereo unspecified),.,.,-9.5,.,-29.4%,.
COCCn1c(=O)c(-c2cccc(C#N)c2)nc2cnc(Oc3ccc(OC)cc3)nc21,.,.,.,.,-16.9%,.
Cc1ccc(-n2cc(-c3ccc([N+](=O)[O-])cc3)[nH]c2=S)c(C)c1,0.1%,-20.6%,-64.3*,?,-14.9%,-0.2%
O=C(c1ccc2c(c1)OCCO2)N1CCN(c2ccc(C(F)(F)F)cn2)CC1,.,-20.9%,-60.4*,-4.5%,?,.
